Experimental data as given in paper PMC7862700, “An all-to-all approach to the identification of sequence-specific readers for epigenetic DNA modifications on cytosine”.

Columns and labels:
Test in all cases: DAPPL (digital affinity profiling via proximity ligation, sequencing); 10 mM Tris-HCl pH 7.5, 50 mM NaCl, 1 mM DTT, 4% glycerol, room temperature, 30 min; GST-TFs on glutathione beads, 16-mer random dsDNA library, 0.1% formaldehyde crosslink after washing; high values mean tight binding
Conditions in all cases: protein: recombinant; tags: N-terminal GST; dsDNA, one strand shown
[1] = molecular target: T1, FLI1 (Homo sapiens, UniProt Q01543 1-452)
T1 sequence: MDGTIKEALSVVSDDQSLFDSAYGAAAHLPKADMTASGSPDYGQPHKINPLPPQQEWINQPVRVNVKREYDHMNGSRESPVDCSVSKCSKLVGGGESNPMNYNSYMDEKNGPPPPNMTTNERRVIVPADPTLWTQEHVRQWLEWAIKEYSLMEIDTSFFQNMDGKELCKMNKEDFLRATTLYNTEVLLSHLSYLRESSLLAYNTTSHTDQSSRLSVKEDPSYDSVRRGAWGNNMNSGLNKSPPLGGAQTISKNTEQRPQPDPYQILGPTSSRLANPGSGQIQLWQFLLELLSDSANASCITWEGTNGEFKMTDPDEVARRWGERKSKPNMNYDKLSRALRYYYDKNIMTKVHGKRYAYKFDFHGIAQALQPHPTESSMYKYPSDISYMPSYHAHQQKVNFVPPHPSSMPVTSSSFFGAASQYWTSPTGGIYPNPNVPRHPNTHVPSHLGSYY
Outline: (§1)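 Pools of DNA-barcoded human transcription factors, expressed in yeast as GST fusions on glutathione beads and combined with a tag-only sample, were incubated with 200 nmole of a 16-mer random double-stranded DNA library. Incubation took 30 min at room temperature in Tris/NaCl/DTT/glycerol buffer and was followed by washing, 0.1% formaldehyde crosslinking, proximity ligation (BsaI/T4 ligase, 1 h, 37 °C), PCR amplification and sequencing on an Illumina NextSeq500. Binding signal is the ratio of a hexamer's read frequency for a factor to its frequency for the tag-only sample.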

[2] = molecular target: T2, ELK1 (Homo sapiens, UniProt P19419 1-428)
T2 sequence: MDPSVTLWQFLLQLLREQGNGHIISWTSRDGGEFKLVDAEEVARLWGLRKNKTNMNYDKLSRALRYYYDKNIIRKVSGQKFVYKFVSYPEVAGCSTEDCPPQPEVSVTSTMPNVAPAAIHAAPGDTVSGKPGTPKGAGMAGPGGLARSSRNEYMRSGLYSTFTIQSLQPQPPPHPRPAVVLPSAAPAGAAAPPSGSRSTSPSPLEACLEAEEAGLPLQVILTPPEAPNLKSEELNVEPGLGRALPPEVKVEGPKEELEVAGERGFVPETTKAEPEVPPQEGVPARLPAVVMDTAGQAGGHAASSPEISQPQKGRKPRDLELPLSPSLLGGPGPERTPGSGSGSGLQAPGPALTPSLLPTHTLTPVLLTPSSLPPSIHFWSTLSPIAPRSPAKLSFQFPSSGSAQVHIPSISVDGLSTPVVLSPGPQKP
Outline: as §1

[3] = molecular target: T3, GABPA (Homo sapiens, UniProt Q06546 1-454)
T3 sequence: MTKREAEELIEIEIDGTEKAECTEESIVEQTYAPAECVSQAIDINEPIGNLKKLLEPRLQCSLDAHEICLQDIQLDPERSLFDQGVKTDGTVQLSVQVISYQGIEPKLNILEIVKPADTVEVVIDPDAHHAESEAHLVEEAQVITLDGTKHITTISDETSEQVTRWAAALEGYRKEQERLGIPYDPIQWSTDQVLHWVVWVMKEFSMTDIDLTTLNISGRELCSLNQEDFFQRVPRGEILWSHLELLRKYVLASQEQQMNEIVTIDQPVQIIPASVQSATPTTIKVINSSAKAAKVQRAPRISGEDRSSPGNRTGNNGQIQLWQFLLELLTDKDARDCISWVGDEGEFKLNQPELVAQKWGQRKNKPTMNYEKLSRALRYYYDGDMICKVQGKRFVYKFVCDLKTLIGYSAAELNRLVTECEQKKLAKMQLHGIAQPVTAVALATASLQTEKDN
Outline: as §1

[4] = molecular target: T4, ERG (Homo sapiens, UniProt P11308 1-479)
T4 sequence: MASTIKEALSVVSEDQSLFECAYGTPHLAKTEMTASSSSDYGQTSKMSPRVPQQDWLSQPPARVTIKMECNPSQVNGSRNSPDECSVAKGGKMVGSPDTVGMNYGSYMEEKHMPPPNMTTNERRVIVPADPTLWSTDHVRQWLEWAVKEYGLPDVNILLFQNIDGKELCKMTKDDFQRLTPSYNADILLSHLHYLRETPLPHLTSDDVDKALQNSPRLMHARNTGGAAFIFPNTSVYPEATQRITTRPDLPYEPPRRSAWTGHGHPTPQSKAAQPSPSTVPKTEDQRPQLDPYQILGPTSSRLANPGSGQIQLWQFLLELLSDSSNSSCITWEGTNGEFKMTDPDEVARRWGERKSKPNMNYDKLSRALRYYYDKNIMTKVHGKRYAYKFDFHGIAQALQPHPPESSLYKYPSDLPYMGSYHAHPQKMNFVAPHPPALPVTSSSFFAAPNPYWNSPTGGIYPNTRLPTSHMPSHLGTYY
Outline: as §1

[5] = molecular target: ELF1 (Homo sapiens, UniProt P32519 1-619)
Chain of ELF1 (P32519 whole entry): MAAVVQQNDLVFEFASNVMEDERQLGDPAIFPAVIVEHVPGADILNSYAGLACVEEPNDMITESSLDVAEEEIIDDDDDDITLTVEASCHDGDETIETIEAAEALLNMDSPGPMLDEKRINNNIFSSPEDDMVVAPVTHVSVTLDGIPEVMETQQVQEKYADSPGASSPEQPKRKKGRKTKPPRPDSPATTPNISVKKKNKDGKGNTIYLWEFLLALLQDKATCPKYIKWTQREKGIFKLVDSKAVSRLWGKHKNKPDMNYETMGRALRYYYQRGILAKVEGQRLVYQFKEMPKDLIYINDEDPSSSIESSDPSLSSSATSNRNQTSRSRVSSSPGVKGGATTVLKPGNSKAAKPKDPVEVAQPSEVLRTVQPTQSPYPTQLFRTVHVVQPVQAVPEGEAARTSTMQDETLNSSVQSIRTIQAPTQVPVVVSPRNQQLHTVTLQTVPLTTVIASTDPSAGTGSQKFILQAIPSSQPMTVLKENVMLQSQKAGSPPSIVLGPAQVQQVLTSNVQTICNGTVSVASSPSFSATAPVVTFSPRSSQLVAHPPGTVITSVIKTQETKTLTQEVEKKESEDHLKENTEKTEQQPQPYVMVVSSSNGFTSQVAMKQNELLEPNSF
Outline: as §1

[6] = molecular target: T5, EHF (Homo sapiens, UniProt Q9NZC4 1-300)
T5 sequence: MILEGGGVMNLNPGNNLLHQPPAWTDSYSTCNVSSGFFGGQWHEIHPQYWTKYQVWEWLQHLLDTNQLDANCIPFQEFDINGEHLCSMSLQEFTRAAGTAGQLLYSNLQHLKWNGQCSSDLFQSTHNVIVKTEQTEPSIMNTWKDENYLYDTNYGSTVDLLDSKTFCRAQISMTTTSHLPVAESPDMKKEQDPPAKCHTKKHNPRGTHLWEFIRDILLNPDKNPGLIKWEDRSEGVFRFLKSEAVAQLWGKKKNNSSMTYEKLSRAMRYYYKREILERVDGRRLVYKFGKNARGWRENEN
Outline: as §1

[7] = molecular target: SPI1 (Homo sapiens, UniProt P17947 1-270)
Outline: as §1

[8] = molecular target: SPIB (Homo sapiens, UniProt Q01892 1-262)
Chain of SPIB (Q01892 whole entry): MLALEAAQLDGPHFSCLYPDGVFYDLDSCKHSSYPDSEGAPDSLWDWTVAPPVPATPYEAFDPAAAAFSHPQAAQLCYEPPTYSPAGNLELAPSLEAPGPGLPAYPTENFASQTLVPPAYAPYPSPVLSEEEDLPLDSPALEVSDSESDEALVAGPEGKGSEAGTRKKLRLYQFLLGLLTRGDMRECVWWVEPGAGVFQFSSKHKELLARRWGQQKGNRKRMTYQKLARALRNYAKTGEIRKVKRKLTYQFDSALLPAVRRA
Outline: as §1

[9] = molecular target: T6, ELK3 (Homo sapiens, UniProt P41970 1-407)
T6 sequence: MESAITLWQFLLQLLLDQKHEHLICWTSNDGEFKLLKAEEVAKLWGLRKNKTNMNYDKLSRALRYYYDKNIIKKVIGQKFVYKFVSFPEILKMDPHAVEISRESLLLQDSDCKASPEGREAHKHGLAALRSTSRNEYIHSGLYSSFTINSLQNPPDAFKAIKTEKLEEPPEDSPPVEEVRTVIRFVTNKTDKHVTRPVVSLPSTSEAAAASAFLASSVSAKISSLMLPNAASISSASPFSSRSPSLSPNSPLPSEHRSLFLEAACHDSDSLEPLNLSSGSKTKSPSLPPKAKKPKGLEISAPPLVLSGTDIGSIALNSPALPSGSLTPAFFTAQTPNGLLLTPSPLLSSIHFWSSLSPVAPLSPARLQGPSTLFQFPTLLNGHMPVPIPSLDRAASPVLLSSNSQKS
Outline: as §1

Sequence	binding signal [1]	binding signal [2]	binding signal [3]	binding signal [4]	binding signal [5]	binding signal [6]	binding signal [7]	binding signal [8]	binding signal [9]
ACCCCG	1.24 fold enrichment (6-mer frequency, TF over GST control)	1.3 fold enrichment (6-mer frequency, TF over GST control)	1.29 fold enrichment (6-mer frequency, TF over GST control)	1.24 fold enrichment (6-mer frequency, TF over GST control)	1.31 fold enrichment (6-mer frequency, TF over GST control)	1.27 fold enrichment (6-mer frequency, TF over GST control)	1.14 fold enrichment (6-mer frequency, TF over GST control)	1.3 fold enrichment (6-mer frequency, TF over GST control)	1.21 fold enrichment (6-mer frequency, TF over GST control)
AGCTGC	1.16 fold enrichment (6-mer frequency, TF over GST control)	1.16 fold enrichment (6-mer frequency, TF over GST control)	1.17 fold enrichment (6-mer frequency, TF over GST control)	1.1 fold enrichment (6-mer frequency, TF over GST control)	1.18 fold enrichment (6-mer frequency, TF over GST control)	1.18 fold enrichment (6-mer frequency, TF over GST control)	1.11 fold enrichment (6-mer frequency, TF over GST control)	1.24 fold enrichment (6-mer frequency, TF over GST control)	1.01 fold enrichment (6-mer frequency, TF over GST control)
AGCCTC	1.39 fold enrichment (6-mer frequency, TF over GST control)	1.3 fold enrichment (6-mer frequency, TF over GST control)	1.31 fold enrichment (6-mer frequency, TF over GST control)	1.21 fold enrichment (6-mer frequency, TF over GST control)	1.25 fold enrichment (6-mer frequency, TF over GST control)	1.13 fold enrichment (6-mer frequency, TF over GST control)	1.26 fold enrichment (6-mer frequency, TF over GST control)	1.07 fold enrichment (6-mer frequency, TF over GST control)	1.21 fold enrichment (6-mer frequency, TF over GST control)
TGCTTG	1.31 fold enrichment (6-mer frequency, TF over GST control)	1.15 fold enrichment (6-mer frequency, TF over GST control)	1.11 fold enrichment (6-mer frequency, TF over GST control)	1.15 fold enrichment (6-mer frequency, TF over GST control)	1.18 fold enrichment (6-mer frequency, TF over GST control)	1.31 fold enrichment (6-mer frequency, TF over GST control)	1.17 fold enrichment (6-mer frequency, TF over GST control)	1.2 fold enrichment (6-mer frequency, TF over GST control)	1.11 fold enrichment (6-mer frequency, TF over GST control)
AAAGTT	1.07 fold enrichment (6-mer frequency, TF over GST control)	1.05 fold enrichment (6-mer frequency, TF over GST control)	1.13 fold enrichment (6-mer frequency, TF over GST control)	1.02 fold enrichment (6-mer frequency, TF over GST control)	1.08 fold enrichment (6-mer frequency, TF over GST control)	1.1 fold enrichment (6-mer frequency, TF over GST control)	1.07 fold enrichment (6-mer frequency, TF over GST control)	1.16 fold enrichment (6-mer frequency, TF over GST control)	1.17 fold enrichment (6-mer frequency, TF over GST control)
CTCGTA	1.31 fold enrichment (6-mer frequency, TF over GST control)	1.37 fold enrichment (6-mer frequency, TF over GST control)	1.3 fold enrichment (6-mer frequency, TF over GST control)	1.22 fold enrichment (6-mer frequency, TF over GST control)	1.32 fold enrichment (6-mer frequency, TF over GST control)	1.31 fold enrichment (6-mer frequency, TF over GST control)	1.39 fold enrichment (6-mer frequency, TF over GST control)	1.38 fold enrichment (6-mer frequency, TF over GST control)	1.36 fold enrichment (6-mer frequency, TF over GST control)
AATTTT	1.24 fold enrichment (6-mer frequency, TF over GST control)	1.26 fold enrichment (6-mer frequency, TF over GST control)	1.27 fold enrichment (6-mer frequency, TF over GST control)	1.21 fold enrichment (6-mer frequency, TF over GST control)	1.22 fold enrichment (6-mer frequency, TF over GST control)	1.3 fold enrichment (6-mer frequency, TF over GST control)	1.3 fold enrichment (6-mer frequency, TF over GST control)	1.26 fold enrichment (6-mer frequency, TF over GST control)	1.19 fold enrichment (6-mer frequency, TF over GST control)
TGGGTT	1.17 fold enrichment (6-mer frequency, TF over GST control)	1.11 fold enrichment (6-mer frequency, TF over GST control)	1.18 fold enrichment (6-mer frequency, TF over GST control)	1.1 fold enrichment (6-mer frequency, TF over GST control)	1.1 fold enrichment (6-mer frequency, TF over GST control)	1.18 fold enrichment (6-mer frequency, TF over GST control)	1.01 fold enrichment (6-mer frequency, TF over GST control)	1.02 fold enrichment (6-mer frequency, TF over GST control)	1.01 fold enrichment (6-mer frequency, TF over GST control)
